# Assay outcomes: PubChem, National Center for Advancing Translational Sciences (NCATS)
# This is a sample that favours compounds with a hit; in the whole collection about 9.2% have one here.
# ELG1 DNA repair: ELG1-dependent DNA repair inhibition | HEK293T ELG1-luciferase reporter, luminescence, 16 h; DNA damage induced by 5-fluorouridine | Potency, µM (highest dose often 46.1 µM), for the others: top-dose activity change, negative = inhibition, most hits filed as inhibitors | 2.3% of 330,000 active; note: % is set by controls: 0 for no effect and ±100 for the full control effect; nearly all actives have a fitted effect of over 55% in size
#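 In this reporter screen, reduction of luminescence relative to DMSO vehicle indicated activity. Compounds and 5-fluorouridine were added together to 2,000 cells per well, incubated for 16 hr at 37 °C, then developed with ONE-Glo.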
# Rab9 promoter act: activators of Rab9 promoter. Huh7 Rab9 promoter-luciferase reporter, luminescence, 24 h. 2.8% of 320,000 active. Potency, µM (titrated, usually from 9.22 µM), without a hit: at the top dose activation, negative = inhibition, most hits filed as activators; note: % of control where 0% means no effect; nearly all actives have a fitted effect of over 60% in size
#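 Steps: seed 1500 Huh7 Rab9-luc cells per well, rest 2 h at 37 °C; add compound in DMSO; incubate 24 h; add luciferase reagent, 10 min ambient; read luminescence.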
# FLuc modulator: counter-screen for miR-21 project: firefly luciferase inhibitors or activators; P08659; purified FLuc, Km substrates, luminescence inhibition; Potency, µM (highest dose often 57.5 µM), without a hit: at the highest dose activity change, negative = inhibition, most hits filed as inhibitors; 6.9% of 360,000 active; AID 588342;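 note: plate controls were vehicle for no effect and reference inhibitor for full effect; nearly all actives have a fitted effect of over 55% in size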
# Target sequence (P08659 whole entry, looked up): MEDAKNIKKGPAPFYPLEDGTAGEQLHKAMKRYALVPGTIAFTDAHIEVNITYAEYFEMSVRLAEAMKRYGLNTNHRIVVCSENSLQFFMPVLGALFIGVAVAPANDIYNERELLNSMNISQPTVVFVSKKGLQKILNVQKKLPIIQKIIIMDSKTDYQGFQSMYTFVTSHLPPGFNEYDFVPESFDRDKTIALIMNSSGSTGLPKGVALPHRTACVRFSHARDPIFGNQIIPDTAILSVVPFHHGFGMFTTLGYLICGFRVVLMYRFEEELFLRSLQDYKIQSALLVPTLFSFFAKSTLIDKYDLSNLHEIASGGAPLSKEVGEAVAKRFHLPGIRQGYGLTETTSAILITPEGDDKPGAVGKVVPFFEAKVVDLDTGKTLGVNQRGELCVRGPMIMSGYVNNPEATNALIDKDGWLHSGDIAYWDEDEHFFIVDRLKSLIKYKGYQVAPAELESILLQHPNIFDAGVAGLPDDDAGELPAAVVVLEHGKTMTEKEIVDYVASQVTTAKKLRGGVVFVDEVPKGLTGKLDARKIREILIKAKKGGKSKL
#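 Biochemical qHTS of compounds, final roughly 60 µM downward over six points, against 10 nM purified firefly luciferase using Km concentrations of substrates (10 uM D-luciferin, 10 uM ATP) in Tris acetate pH 7.5 buffer; luminescence output.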
# SMN2 splice up: SMN2 splice variant enhancement; Potency, µM (titrated, usually from 46.1 µM), inactives show at the top dose activity change, positive = activation, usual class: activators; HEK293 SMN2-luciferase splicing reporter, luminescence, 30-36 h; 2.8% of 210,000 active; note: % of control where 0% means no effect; nearly all actives have a fitted effect of over 55% in size
#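 HEK293 cells carry an SMN2 minigene-luciferase reporter in which exon 7 inclusion puts luciferase in frame. Cells were seeded at 2000 cells/well, attached for 10-12 hours, then exposed to compounds for 30-36 hours at 37C before ONE-Glo luminescence.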
# NPC1 prom act: activates the NPC1 promoter. 2.4% of 320,000 active. Potency, µM (series often up to 9.22 µM), for the others: at the highest dose activation, actives largely listed as activators. Huh7 NPC1 promoter luciferase reporter, 24 h; note: % of control where 0% means no effect; nearly all actives have a fitted effect of over 60% in size
#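 In 1536-well qHTS, Huh7 cells harboring an NPC1 promoter–luciferase construct received compound for 24 h; activation was quantified by luminescence following luciferase reagent addition.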
# ELG1 genotoxic: inducers of genotoxicity in HEK293T ELG1-luciferase cells; Potency, µM (highest dose often 46 µM), inactives show top-dose activity change, positive = activation, hits mostly activators; AID 504466; 1.3% of 330,000 active; HEK293T ELG1-luciferase reporter, luminescence, 16 h; note: % of control where 0% means no effect; nearly all actives have a fitted effect of over 60% in size
#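 DMSO vehicle served as control against compound-treated ELG1-luciferase HEK293T cells; exposure lasted 16 hr at 37 °C and 5% CO2, followed by ONE-Glo luminescence detection after 30 min.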
# Active calls of the source: *; ? = inconclusive; . = no result given; [ ] = another dose, or the depositor's remark. Calls come from the whole dose curve; as a rule, active = well fitted curve in the direction sought with a large enough effect; inconclusive = small, poorly fitted or top-dose-only effect, or another doubt; inactive = no such curve, though single readings can be large; an effect the other way counts as inactive or inconclusive. Potency is the fitted concentration of half-maximal effect.
SMILES,ELG1 DNA repair,Rab9 promoter act,FLuc modulator,SMN2 splice up,NPC1 prom act,ELG1 genotoxic
O=c1[nH]c(S)c(/C=C2\C=Nc3ccccc32)s1,0.1%,-2.5%,15.1µM*,.,2.5%,6.1%
C=CCN1c2ccccc2[C@]23C[C@@H](C(=O)OC)N(S(=O)(=O)c4cccs4)C2=NC(C(=O)OC)=C(C(=O)OC)[C@H]13,.,.,.,5.0%[9.22 µM],.,.
CCOC(=O)CN(C(=O)CN1CCC(n2nnc3cc(C)ccc32)CC1)c1ccccc1,?,-1.3%,-0.3%,-4.5%,-4.0%,-3.6%
COc1ccc(N/C=C/C(=O)c2ccc(Oc3ncccn3)cc2)cc1,18.1%,5.6%,1.69µM*,-9.7%,9.2%,8.6%
C=CCC1(CC=C)CCCN1C(=O)c1cc(COc2ccc(C)nc2)on1,?,-28.9%,19µM*,.,-24.1%,17.3%
COc1cc(OC)cc(C(=O)N2CCN(Cc3ccc4c(c3)OCO4)CC2)c1,-2.2%,1.7%,0.0%,.,-5.1%,-4.0%
O=C(O)c1ccc(NC2=C/C(=N/S(=O)(=O)c3ccccc3)c3ccccc3C2=O)cc1,4.61µM*,-39.5%,15.1µM*,-102.8%,-39.9%,-16.3%
Cc1cccc(S(=O)Cc2ccc(C(=O)NC3CCCCCC3)o2)c1 (stereo not given),.,.,-3.1%,.,.,.
CCc1ccc(CNC(=O)CCC(=O)n2ncc3cc(C)ccc32)cc1,16.9%,2.4%,0.2%,.,-4.2%,-1.1%
CCOc1ccc(S(=O)(=O)N2CCN(C(=O)c3cc4c(s3)CCCC4)CC2)cc1,?,-0.5%,-1.6%,-6.0%[1.84 µM],-5.6%,-3.9%
CCN(CC)CCOC(=O)c1ccc(NC(=O)c2cn(-c3ccccc3)nc2-c2cccs2)cc1,?,18.7%,6.01µM*,-99.6%,8.7%,?
CC(=O)c1ccc(Nc2cc(C)nc3nc(Cc4ccc(Cl)cc4)nn23)cc1,.,.,-0.7%,-8.1%,.,.
O=c1cccccc1NN=C1CCCCC1,?,9.6%,12µM*,.,12.2%,16.7%
O=C(Nc1ccc(Oc2cccc(C(F)(F)F)c2)nc1)c1ccco1,10.3µM*,-5.0%,0.2%,.,-2.8%,-11.5%
O=C(C[C@@H]1C/C=C\C[C@@H](Cc2ccc(F)cc2)C(=O)OC[C@@H]2CCCN2C1=O)N[C@H](CO)Cc1ccccc1,-1.7%,.,.,.,.,-4.4%
COc1ccccc1CNC(=O)c1cn(C)c2ccc(S(=O)(=O)N(C)C3CCCCC3)cc2c1=O,.,.,2.2%,9.8%,.,.
CCOc1cc(/C=N/NC(=S)Nc2ccccc2C(F)(F)F)ccc1OCC(=O)N1CCOCC1,11.6µM*,-5.7%,-4.9%,-12.1%,-1.6%,-5.7%
Fc1ccccc1-n1ncc2c1ncn1nc(-c3ccccc3Cl)nc21,.,.,0.953µM*,5.0%,.,.
O=C(Nc1ccc(Cl)cc1Cl)c1ccc2c(=O)n3c(nc2c1)CCC3,?,1.41µM*,10.7µM*,.,1.78µM*,?
N#Cc1ccc(NCC(=O)Nc2ccc(S(=O)(=O)N3CCCCC3)cc2)cc1,-26.7%,-2.7%,2.8%,.,0.1%,-1.9%
CC(C)(C)C(=O)NC1=NN(c2c(Cl)cc(Cl)cc2Cl)C(=O)C1,5.9%,-2.7%,2.8%,.,-10.9%,-2.9%
Cc1nonc1CC(=O)N1CCCC(C(=O)c2ccc(Cl)cc2)C1 (stereo not given),2.2%,-7.9%,-0.2%,.,-3.2%,-1.5%
CC(=O)c1cccc(Nc2nc(-c3ccccc3)nc3ccccc23)c1,23.1µM*,0.8%,1.5%,.,2.4%,-14.6%
COc1ccc(OC)c(CCNC(=O)c2cnn(-c3ccccc3Cl)c2C2CCN(C(=O)OC(C)(C)C)CC2)c1,.,.,-1.9%,.,.,.
Cc1cc(Nc2cnc3ccccc3n2)n(-c2ccccc2)n1,-10.5%,-0.6%,?,-23.3%,-1.1%,-3.0%
SMILES,ELG1 DNA repair,Rab9 promoter act,FLuc modulator,SMN2 splice up,NPC1 prom act,ELG1 genotoxic
N#C/C(=C\C=C\c1ccccc1)C(=O)Nc1ccccc1,5.3%,9.8%,-10.2%,15.3%,11.8%,1.1%
O=C(N/N=C/c1cn(-c2ccccc2)nc1-c1ccc(F)cc1)c1ccc2c(c1)OCO2,?,-0.4%,4.26µM*,7.7%,4.1%,-2.6%
O=C(O)c1ccc(N/N=C/c2ccncc2)cc1,?,?,8.49µM*,.,?,17.0%
CC(C)Oc1cccc(NC(=O)c2cnccc2C(F)(F)F)c1,-0.4%,-4.1%,-0.2%,.,0.8%,-1.3%
CC(=O)Nc1ccc(SCC(=O)Nc2ccc3c(c2)OCCO3)cc1,?,.,.,.,.,8.2%
Cc1c(C(=O)C(=O)NCC2CCCO2)c2ccccc2n1C (stereo not given),-2.7%,-1.4%,2.7%,4.5%,-7.9%,4.5%
Cc1ccc(CNc2ncnc3c2cnn3-c2ccc(Cl)cc2)cc1,.,.,-7.0%,.,.,.
Nc1nnc(N2CCCCCC2)s1,15.4%,-4.9%,-2.0%,-9.7%,1.2%,0.5%
O=C(COc1ccccc1)Nc1ccccc1C(=O)NC1CC1,0.0%,1.0%,0.4%,.,0.1%,-6.9%
CC(C)(C)c1ccc(C(=O)Oc2ccc3c(c2)OCC3=O)cc1,3.0%,-5.0%,2.69µM*,5.0%,-0.2%,8.4%
COCCNC(=O)CCC1CCN(Cc2ccc(-c3ccccc3)cc2)CC1,0.6%,0.4%,-1.2%,.,2.3%,-1.4%
Cc1cccc(OCCNC(=O)c2cncc(Br)c2)c1,-6.0%,-1.0%,-0.8%,?,-2.0%,-0.4%
COc1ccc(-n2c(C)cc(/C=C(\C#N)C(=O)NCc3ccco3)c2C)cc1,-11.0%,0.2%,12µM*,-7.4%,8.0%,-0.1%
Cc1ccc(NC(=O)Cc2nc(CSc3nnc(-c4ccc5c(c4)OCO5)o3)cs2)cc1,?,?,8.49µM*,1.0%,?,3.6%
O=C(N/N=C/C(Br)=C/c1ccccc1)C1CC1,?,2.82µM*,?,.,29.4%,10.3%
OC(COc1ccc2cc(Br)ccc2c1)CN1CCCC1 (stereo not given),?,13.6%,12µM*,6.4%,10.2%,?
NC(=O)C1CCN(C(=O)CSc2nc3ccccc3s2)CC1,?,-1.2%,-4.2%,6.2%,10.7%,11.3%
Cc1cc(NC(=O)CCCSc2nc(-c3ccco3)cc(C(F)(F)F)n2)n(-c2ccccc2)n1,16.4µM*,-0.5%,5.9%,-40.6%,-12.1%,-7.3%
S=C(NCCc1ccccn1)NC1CCCCC1,?,?,?,11.2µM*,?,?
O=C(OCc1nc2ccccc2s1)C1CCN(C2=NS(=O)(=O)c3ccccc32)CC1,?,?,10.7µM*,17.6%,7.1%,?
CC(C)(O)c1cc(=O)sc2nc3ccccc3n12,?,0.562µM*,9.53µM*,14.1µM*,3.55µM*,?
